Source: PubChem BioAssay (NCI)
This is part of a sample that, as a whole, favours compounds with a hit. Of some 79,000 tested, about 15% had one in any assay. A number with no mark means an inactive call. Calls of active or inactive are those of the source. Cut-off read from the data, not from the text of the source: active = growth inhibition above about 70%; inactive = the rest.

Assay: NCI Yeast Anticancer Drug Screen. Data for the cln2 rad14 strain (AID 165);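 note: 0% = growth equal to vehicle treated cultures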
Settings: S. cerevisiae cln2 rad14 strain, at 50.0 µM, active compounds read high
How it was run: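 Test compounds were added to cln2 rad14 yeast cultures; inhibition of growth was then determined by comparison with vehicle treatment.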

With CCN(CC)CCN(CC)CC(=O)Nc1ccccc1Cl as the compound, how does the growth inhibition read?
Its growth inhibition is 4.35%.

For COc1[nH]c2ccccc2c1C=O, which growth inhibition is on record?
The growth inhibition was 17.1%.

Which growth inhibition does the source give for CCOC(=O)C1=C(C(=O)c2ccc(C)cc2)C(c2ccc([N+](=O)[O-])cc2)C(C(=O)c2ccc(C)cc2)=C(C(=O)OCC)N1 here?
The growth inhibition was -12.4%.

With CCOC(=O)CC1(CC(=O)OCC)OCCO1 as the compound, how does the growth inhibition read?
Its growth inhibition is -4.15%.

With CCOC(=O)CCC1(C)OCC(O)CO1 (stereo not given) (tested in a mixture with another compound) as the compound, how does the growth inhibition read?
Its growth inhibition is -2.85%.

Which growth inhibition does the source give for O=C(NCCc1[nH]nc2c1C(=O)C=C(Nc1ccccc1)C2=O)OCc1ccccc1 here?
Its growth inhibition is -21.9%.

Which growth inhibition does the source give for NNC(=O)c1ccc(OCc2nc3ccccc3[nH]2)cc1 here?
Its growth inhibition is 5.1%.

With C=Cc1c(C)c2cc3[nH]c(cc4nc(cc5nc(cc1[nH]2)C(C)=C5CCC(=O)OC)C(CCC(=O)OC)=C4C)c(C)c3C=C as the compound, how does the growth inhibition read?
Its growth inhibition is 13.1%.

For Cc1cc(N(CCC#N)S(=O)(=O)c2ccccc2)ccc1C=Nc1ccc(C(=O)O)cc1, which growth inhibition is on record?
Its growth inhibition is -3.8%.

For CC(C)NC(=O)CCC(=O)O, which growth inhibition is on record?
Its growth inhibition is -5.65%.

For CC1=N/C(=C\c2ccc([N+](=O)[O-])cc2)C(=O)O1, which growth inhibition is on record?
Its growth inhibition is 4.6%.

For COc1cc(C(C#N)NNC(=O)c2ccccc2O)ccc1O (stereo not given), which growth inhibition is on record?
Its growth inhibition is 17.6%.

Which growth inhibition does the source give for NC(=O)CO here?
The growth inhibition was 5.35%.

With CC1=CC(O)(Cc2ccccc2)CC(C)(C)C1 (stereo not given) as the compound, how does the growth inhibition read?
Its growth inhibition is -0.9%.

With CCCCCn1c(=O)c2c(=O)[nH][nH]c2c2ccccc21 as the compound, how does the growth inhibition read?
The growth inhibition was -69.6%.

With CCCc1cc(=O)oc2c3c(c4c(c12)OC(C)(C)CC4)O[C@H](C)C(C)[C@@H]3O (stereo not given in full) as the compound, how does the growth inhibition read?
The growth inhibition was -11.3%.

For CCN(CCO)CC(=O)c1cc(Cl)ccc1OC, which growth inhibition is on record?
The growth inhibition was -37%.

With CCC1CCC(Cc2ccncc2)CC1 (stereo not given) as the compound, how does the growth inhibition read?
Its growth inhibition is -78.9%.

With O=C1c2ccccc2C(=O)c2c1cccc2S(=O)(=O)Nc1ccccc1 as the compound, how does the growth inhibition read?
The growth inhibition was -30.1%.

With O=C(Nc1ccc(Cl)cc1)OCC#CCOC(=O)Nc1ccc(Cl)cc1 as the compound, how does the growth inhibition read?
Its growth inhibition is -2.05%.

Which growth inhibition does the source give for CCN(CC)CCOc1ccc(/C(C#N)=C/c2ccc(OCCN3CCCCC3)cc2)cc1 here?
The growth inhibition was 64.9%.

With O=C(Nc1ccccc1)c1ccccc1Cl as the compound, how does the growth inhibition read?
The growth inhibition was 2.8%.

With CCC1CCC(=O)NC1=O (stereo not given) as the compound, how does the growth inhibition read?
Its growth inhibition is -7.75%.

For CCN(CC)CCOC(=O)c1ccc(N)c2ccccc12, which growth inhibition is on record?
Its growth inhibition is -22.4%.

For NC1CC(=O)c2c(Cl)sc(Cl)c21 (stereo not given), which growth inhibition is on record?
The growth inhibition was 41.6%.

With CCC1(CC)SCc2nc3ccccc3n21 as the compound, how does the growth inhibition read?
The growth inhibition was 29.3%.

For O=c1[nH]cnc2nn(C3OC(CO)C(O)C3O)cc12 (stereo not given), which growth inhibition is on record?
The growth inhibition was -5.65%.

Which growth inhibition does the source give for CC1=NN(C(=O)Cc2ccccc2)C(=O)/C1=C\c1ccco1 here?
The growth inhibition was -13.8%.

With CCCCCCCCCCCCCCCCCC(N)=O as the compound, how does the growth inhibition read?
The growth inhibition was -15.7%.

For Cc1ccc(-c2nnc(-c3cccc4ccccc34)o2)cc1, which growth inhibition is on record?
Its growth inhibition is 4.1%.

For CC12OC(=O)CC1C(c1ccccc1)(c1ccccc1)O2 (stereo not given), which growth inhibition is on record?
Its growth inhibition is -50.2%.

With CCCCCCCCC(=O)c1c(OC)oc(/C=N/NC(N)=S)cc1=O as the compound, how does the growth inhibition read?
The growth inhibition was 9.55%.

Which growth inhibition does the source give for CC(=O)N/N=C1/NN(C(C)=O)C2(S1)C(=O)Nc1ccc(C)cc12 (stereo not given) here?
The growth inhibition was 28.8%.

Which growth inhibition does the source give for CCOc1ccccc1NC(=O)CC1Sc2ccccc2NC1=O (stereo not given) here?
Its growth inhibition is 2.55%.

Which growth inhibition does the source give for CCOC(=O)CS here?
Its growth inhibition is 5.7%.

For O=c1c2c(ccc3ccccc32)oc2ccc3ccccc3c12, which growth inhibition is on record?
Its growth inhibition is -45.1%.

For CC1(C)CCC(=O)OC1C[N+](=O)[O-] (stereo not given), which growth inhibition is on record?
Its growth inhibition is 11.8%.

With CC(=O)OCN(C)C=O as the compound, how does the growth inhibition read?
Its growth inhibition is 14.5%.

Which growth inhibition does the source give for O=C(NC1C=Nc2ccc([N+](=O)[O-])cc2NC1=O)c1ccc(Cl)cc1 (stereo not given) here?
Its growth inhibition is -18%.

With CCNC(=O)N(C)Cc1ccc(Cl)cc1 as the compound, how does the growth inhibition read?
Its growth inhibition is -71.5%.

Assay: NCI Yeast Anticancer Drug Screen. Data for the bub3 strain (AID 167)
Settings: S. cerevisiae bub3 mutant strain, at 50.0 µM, active compounds read high
How it was run: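 Part of a panel of yeast mutants defective in DNA damage repair or cell cycle regulation. Each strain is grown with compound, and inhibition is calculated relative to solvent-treated cultures.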

For CCN(CC)CCN(CC)CC(=O)Nc1ccccc1Cl, which growth inhibition is on record?
The growth inhibition was -3.6%.

With COc1[nH]c2ccccc2c1C=O as the compound, how does the growth inhibition read?
The growth inhibition was 11%.

For CCOC(=O)C1=C(C(=O)c2ccc(C)cc2)C(c2ccc([N+](=O)[O-])cc2)C(C(=O)c2ccc(C)cc2)=C(C(=O)OCC)N1, which growth inhibition is on record?
The growth inhibition was -14.9%.

With CCOC(=O)CC1(CC(=O)OCC)OCCO1 as the compound, how does the growth inhibition read?
The growth inhibition was -28.8%.

With CCOC(=O)CCC1(C)OCC(O)CO1 (stereo not given) (tested in a mixture with another compound) as the compound, how does the growth inhibition read?
Its growth inhibition is -16.6%.

For O=C(NCCc1[nH]nc2c1C(=O)C=C(Nc1ccccc1)C2=O)OCc1ccccc1, which growth inhibition is on record?
Its growth inhibition is -29.1%.

For NNC(=O)c1ccc(OCc2nc3ccccc3[nH]2)cc1, which growth inhibition is on record?
Its growth inhibition is -87.2%.

For C=Cc1c(C)c2cc3[nH]c(cc4nc(cc5nc(cc1[nH]2)C(C)=C5CCC(=O)OC)C(CCC(=O)OC)=C4C)c(C)c3C=C, which growth inhibition is on record?
Its growth inhibition is -1.05%.

Which growth inhibition does the source give for Cc1cc(N(CCC#N)S(=O)(=O)c2ccccc2)ccc1C=Nc1ccc(C(=O)O)cc1 here?
The growth inhibition was 1.85%.

For CC(C)NC(=O)CCC(=O)O, which growth inhibition is on record?
The growth inhibition was 12.1%.

For CC1=N/C(=C\c2ccc([N+](=O)[O-])cc2)C(=O)O1, which growth inhibition is on record?
The growth inhibition was 13.2%.

Which growth inhibition does the source give for COc1cc(C(C#N)NNC(=O)c2ccccc2O)ccc1O (stereo not given) here?
The growth inhibition was 66.2%.

With NC(=O)CO as the compound, how does the growth inhibition read?
The growth inhibition was 5.7%.

For CC1=CC(O)(Cc2ccccc2)CC(C)(C)C1 (stereo not given), which growth inhibition is on record?
Its growth inhibition is -27.9%.

With CCCCCn1c(=O)c2c(=O)[nH][nH]c2c2ccccc21 as the compound, how does the growth inhibition read?
The growth inhibition was -1.3%.

With CCCc1cc(=O)oc2c3c(c4c(c12)OC(C)(C)CC4)O[C@H](C)C(C)[C@@H]3O (stereo not given in full) as the compound, how does the growth inhibition read?
Its growth inhibition is 2.85%.

For CCN(CCO)CC(=O)c1cc(Cl)ccc1OC, which growth inhibition is on record?
Its growth inhibition is 6.55%.

With CCC1CCC(Cc2ccncc2)CC1 (stereo not given) as the compound, how does the growth inhibition read?
The growth inhibition was 13.4%.

Which growth inhibition does the source give for O=C1c2ccccc2C(=O)c2c1cccc2S(=O)(=O)Nc1ccccc1 here?
Its growth inhibition is 20.1%.

With O=C(Nc1ccc(Cl)cc1)OCC#CCOC(=O)Nc1ccc(Cl)cc1 as the compound, how does the growth inhibition read?
Its growth inhibition is -0.35%.

For CCN(CC)CCOc1ccc(/C(C#N)=C/c2ccc(OCCN3CCCCC3)cc2)cc1, which growth inhibition is on record?
The growth inhibition was 26.2%.

Which growth inhibition does the source give for O=C(Nc1ccccc1)c1ccccc1Cl here?
The growth inhibition was -3.05%.

With CCC1CCC(=O)NC1=O (stereo not given) as the compound, how does the growth inhibition read?
The growth inhibition was -9.6%.

Which growth inhibition does the source give for CCN(CC)CCOC(=O)c1ccc(N)c2ccccc12 here?
The growth inhibition was 5.5%.

For NC1CC(=O)c2c(Cl)sc(Cl)c21 (stereo not given), which growth inhibition is on record?
Its growth inhibition is 27.6%.

For CCC1(CC)SCc2nc3ccccc3n21, which growth inhibition is on record?
The growth inhibition was 58.8%.

With O=c1[nH]cnc2nn(C3OC(CO)C(O)C3O)cc12 (stereo not given) as the compound, how does the growth inhibition read?
Its growth inhibition is 9.25%.

With CC1=NN(C(=O)Cc2ccccc2)C(=O)/C1=C\c1ccco1 as the compound, how does the growth inhibition read?
The growth inhibition was -25.9%.

With CCCCCCCCCCCCCCCCCC(N)=O as the compound, how does the growth inhibition read?
Its growth inhibition is -2.5%.

Which growth inhibition does the source give for Cc1ccc(-c2nnc(-c3cccc4ccccc34)o2)cc1 here?
The growth inhibition was -44.1%.

For CC12OC(=O)CC1C(c1ccccc1)(c1ccccc1)O2 (stereo not given), which growth inhibition is on record?
The growth inhibition was 2.75%.

Which growth inhibition does the source give for CCCCCCCCC(=O)c1c(OC)oc(/C=N/NC(N)=S)cc1=O here?
Its growth inhibition is 86.2% (active).

Which growth inhibition does the source give for CC(=O)N/N=C1/NN(C(C)=O)C2(S1)C(=O)Nc1ccc(C)cc12 (stereo not given) here?
The growth inhibition was 24.8%.

For CCOc1ccccc1NC(=O)CC1Sc2ccccc2NC1=O (stereo not given), which growth inhibition is on record?
The growth inhibition was 3.85%.

Which growth inhibition does the source give for CCOC(=O)CS here?
Its growth inhibition is 20.6%.

Which growth inhibition does the source give for O=c1c2c(ccc3ccccc32)oc2ccc3ccccc3c12 here?
Its growth inhibition is -7.65%.

With CC1(C)CCC(=O)OC1C[N+](=O)[O-] (stereo not given) as the compound, how does the growth inhibition read?
Its growth inhibition is 0.3%.

For CC(=O)OCN(C)C=O, which growth inhibition is on record?
The growth inhibition was 11.1%.

For O=C(NC1C=Nc2ccc([N+](=O)[O-])cc2NC1=O)c1ccc(Cl)cc1 (stereo not given), which growth inhibition is on record?
The growth inhibition was -1.85%.

Which growth inhibition does the source give for CCNC(=O)N(C)Cc1ccc(Cl)cc1 here?
Its growth inhibition is -8.95%.
